Holding throughout (assay): glycan array binding signal (z-score within array); higher = stronger binding
Conditions in all cases: glycan notation: IUPAC condensed, linker removed

Assay [1] has as its target Fuc(a1-2)Gal. Put shortly: (§1)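 Glycan array data came from 3228 arrays in the Consortium for Functional Glycomics database, and only arrays with an available protein sequence were kept. Glycan names were put into IUPAC-condensed notation, and columns mapping to the same glycan were averaged. The binding signal is a within-array Z-score, averaged across arrays of one protein sequence run at different concentrations or buffers and across linkers. A negative Z-score can be read as non-binding.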

In assay [2] the target is Fuc(a1-2)Gal(b1-3)GlcNAc(b1-3)Gal(b1-4)Glc. Put shortly:
as §1

Assay [3] addresses Fuc(a1-2)Gal(b1-3)GlcNAc(b1-3)[Fuc(a1-2)Gal(b1-3)GlcNAc(b1-6)]GalNAc. Put shortly:
as §1

Assay [4] has as its target Fuc(a1-2)Gal(b1-4)GlcNAc. Put shortly:
as §1

In assay [5] the target is Fuc(a1-2)Gal(b1-4)GlcNAc(b1-6)GalNAc. Put shortly: as §1
Assay [6] deals with Fuc(a1-2)Gal6S(b1-3)GlcNAc6S. The essentials:
as §1

Assay [7] addresses Fuc(a1-2)Gal6S(b1-4)Glc6S. Put shortly:
as §1

The target in assay [8] is Fuc(a1-2)[Gal(a1-3)]Gal(b1-3)GlcNAc(b1-2)Man(a1-3)[Fuc(a1-2)[Gal(a1-3)]Gal(b1-3)GlcNAc(b1-2)Man(a1-6)]Man(b1-4)GlcNAc(b1-4)[Fuc(a1-6)]GlcNAc. Put shortly: as §1
The target of assay [9] is Fuc(a1-2)[Gal(a1-3)]Gal(b1-4)GlcNAc(b1-3)GalNAc. The essentials:
as §1

Assay [10] has as its target Fuc(a1-2)[GalNAc(a1-3)]Gal(b1-4)Glc. The essentials: as §1
Assay [11] deals with Fuc(a1-2)[GalNAc(a1-3)]Gal(b1-4)GlcNAc(b1-2)Man(a1-3)[Fuc(a1-2)[GalNAc(a1-3)]Gal(b1-4)GlcNAc(b1-2)Man(a1-6)]Man(b1-4)GlcNAc(b1-4)[Fuc(a1-6)]GlcNAc. The essentials: as §1
The target in assay [12] is Fuc(a1-3)[Gal(b1-4)]GlcNAc6S. Put shortly:
as §1

For assay [13], the target named is Fuc(a1-3)[Gal3S(b1-4)]Glc. The essentials:
as §1

The target of assay [14] is Gal(a1-3)Gal(b1-4)GlcNAc(b1-2)Man(a1-3)[Gal(a1-3)Gal(b1-4)GlcNAc(b1-2)Man(a1-6)]Man(b1-4)GlcNAc(b1-4)GlcNAc. Put shortly: as §1
For assay [15], the target named is Gal(b1-3)GalNAc(b1-3)Gal. The essentials:
as §1

For assay [16], the target named is Gal(b1-3)GlcNAc(a1-6)Gal(b1-4)GlcNAc. Put shortly:
as §1

In assay [17] the target is Gal(b1-3)GlcNAc(b1-2)Man. Put shortly:
as §1

Assay [18] has as its target Gal(b1-3)GlcNAc(b1-3)Gal(b1-4)Glc. Put shortly:
as §1

Assay [19] addresses Gal(b1-3)GlcNAc(b1-3)Gal(b1-4)GlcNAc(b1-2)[Gal(b1-3)GlcNAc(b1-3)Gal(b1-4)GlcNAc(b1-6)]Man(a1-6)[Gal(b1-3)GlcNAc(b1-3)Gal(b1-4)GlcNAc(b1-2)Man(a1-3)]Man(b1-4)GlcNAc(b1-4)[Fuc(a1-6)]GlcNAc. The essentials:
as §1

Assay [20] concerns the target Gal(b1-3)GlcNAc(b1-3)Gal(b1-4)GlcNAc(b1-3)Gal(b1-4)GlcNAc(b1-2)[Gal(b1-3)GlcNAc(b1-3)Gal(b1-4)GlcNAc(b1-3)Gal(b1-4)GlcNAc(b1-6)]Man(a1-6)[Gal(b1-3)GlcNAc(b1-3)Gal(b1-4)GlcNAc(b1-3)Gal(b1-4)GlcNAc(b1-2)Man(a1-3)]Man(b1-4)GlcNAc(b1-4)[Fuc(a1-6)]GlcNAc. The essentials: as §1
Assay [21] addresses Gal(b1-3)GlcNAc(b1-3)Gal(b1-4)[Fuc(a1-3)]GlcNAc. The essentials: as §1
The target of assay [22] is Gal(b1-4)GlcNAc(b1-2)Man. The essentials:
as §1

Assay [23] concerns the target Gal(b1-4)GlcNAc(b1-3)Gal(b1-4)GlcNAc(b1-3)Gal(b1-4)GlcNAc(b1-2)Man(a1-3)[Gal(b1-4)GlcNAc(b1-3)Gal(b1-4)GlcNAc(b1-3)Gal(b1-4)GlcNAc(b1-2)Man(a1-6)]Man(b1-4)GlcNAc(b1-4)[Fuc(a1-6)]GlcNAc. Put shortly:
as §1

Only a selection was taken, and the strongest signals are over-represented in it overall.

B1: Mg3lysM (Mycosphaerella graminicola) (protein)
chain: APQNPPTSCSAAPQPTGTGSPGTVCGSTTFTNYTVKAGDTLGAIAKQYNSGVCDIAKVNGIDNPDYIKPDQVLSIPANCVTPDNTSCVKPVPVITNTCVLGVGSTYTVKSGDSFSAIATSFNITLASLEARNPQIPNYDLIFPGQVINTPLCPNSVCDSIGTYVIESGDIFYNLAQSNNVTVGQLESLNVNVNVTDIHPGDIIILPHNCHNITASA
Take B1: the “glycan array binding signal (z-score)” value in assay [1] was -0.076; in [2] it was -0.042; in [3], 0.259; in [4] it was -0.021; in [5], -0.086; in assay [6], -0.089. The “glycan array binding signal (z-score)” value in assay [7] was -0.1; in [8], -0.127; in [9] it was -0.118; in assay [10], -0.072; in [11], 0.01; in [12], 0.023. Further, the “glycan array binding signal (z-score)” value in [13] was -0.089; in [14], -0.058; in assay [15] it was 0.131; in assay [16] it was -0.12; in [17], -0.123; in assay [18], -0.065. The “glycan array binding signal (z-score)” value in assay [19] was 0.063; in assay [20], 0.15; in assay [21] it was -0.157; in [22], -0.039; in [23] it was -0.107.

The record behind these values is the supplement of paper PMC8728848.
